Screening data deposited in PubChem by NMMLSC.
MEKK2mut PB1 HTS – signal of MEK5 binding to mutant human MEKK2 PB1 domain. bead flow cytometry, Alexa488-MEK5 binding to MEKK2 mutant. percent response, % at 10 µM. AID 1530. 290,000 tested, 0.35% active; in the data active = percent response above about 24%, passing the limit was not always enough
MEKK3 PB1 HTS – MEKK3-MEK5 PB1 interaction, increase or decrease; Q99759; bead-based flow cytometry, Alexa488-MEK5 binding to MEKK3; actives lie on both sides; 0 = blocked by unlabeled MEK5, 100 = vehicle; binding response (% of control), % at 10 µM; 290,000 tested, 1.4% active;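 active = binding response more than 3 SD above or below the average of its plate-row segment, actives on both sides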;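 also: Alexa488 bead fluorescence after subtracting the streptavidin-only scavenger bead signal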
Target sequence (Q99759 whole entry, looked up): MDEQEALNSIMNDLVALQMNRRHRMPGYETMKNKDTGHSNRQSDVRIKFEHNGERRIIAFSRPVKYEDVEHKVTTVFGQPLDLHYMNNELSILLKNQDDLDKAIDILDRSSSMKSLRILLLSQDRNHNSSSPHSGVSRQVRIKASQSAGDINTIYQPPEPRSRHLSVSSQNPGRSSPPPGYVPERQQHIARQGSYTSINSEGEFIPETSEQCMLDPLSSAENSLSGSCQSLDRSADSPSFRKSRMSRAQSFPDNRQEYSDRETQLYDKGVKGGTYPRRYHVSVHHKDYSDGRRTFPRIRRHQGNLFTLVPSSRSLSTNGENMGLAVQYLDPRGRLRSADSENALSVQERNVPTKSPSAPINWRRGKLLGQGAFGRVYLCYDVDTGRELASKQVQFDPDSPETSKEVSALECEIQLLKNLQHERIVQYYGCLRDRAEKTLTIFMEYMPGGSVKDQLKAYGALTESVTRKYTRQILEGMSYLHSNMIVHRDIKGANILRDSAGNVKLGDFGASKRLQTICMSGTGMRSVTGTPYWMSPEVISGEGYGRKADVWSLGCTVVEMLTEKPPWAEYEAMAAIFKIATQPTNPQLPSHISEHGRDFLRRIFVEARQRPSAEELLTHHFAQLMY
MEKK2wt PB1 HTS – raises or lowers MEK5 binding to wildtype human MEKK2 PB1 domain. Q9Y2U5. bead flow cytometry, Alexa488-MEK5 binding to MEKK2 WT; actives lie on both sides. binding response (% of control), % at 10 µM. 290,000 tested, 1.1% active; in the data active = binding response below about 67% or above about 130%
VLA-4 inh – inhibition in a human VLA-4 binding assay. P13612. VLA-4 expressing cells, ligand binding flow cytometry. inhibition, % (about 7 µM as worked out from the volumes in the protocol). 330,000 tested, 0.2% active. AID 2557; in the data active = inhibition above about 50%
MEKK2wt confirm – raises or lowers MEK5 binding to wildtype human MEKK2, retest; 5,900 tested, 2.4% active; shares compounds with MEKK3 PB1 HTS; bead flow cytometry, Alexa488-MEK5 binding to MEKK2 WT; actives lie on both sides; binding response (% of control), % at 10 µM; in the data active = binding response below about 16% or above about 210%; inactive = in between
MEKK2mut confirm – signal of MEK5 binding to mutant human MEKK2, retest | shares compounds with MEKK3 PB1 HTS | bead flow cytometry, Alexa488-MEK5 binding to MEKK2 mutant | percent response, % at 10 µM | 5,900 tested, 2% active | AID 1893; in the data active = percent response mostly above about 71%, no sharp cut-off; inactive = mostly below about 38%;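 also: higher means compound restores mutant binding toward wildtype level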
MEKK3 confirm – confirmation of inhibitors of MEK5 binding to human MEKK3; bead flow cytometry, Alexa488-MEK5 binding to MEKK3; active compounds read low; binding response (% of control), % at 10 µM; shares compounds with MEKK3 PB1 HTS; 5,900 tested, 1.8% active;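 active = binding response below 72% of control, or above a set upper limit, though filed actives all read lower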;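 also: lower values mean stronger disruption of MEK5 binding to MEKK3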
Large screens that a line does not name were inactive (follow-up assays come after a bar, where shown); ! = not active in a repeat; [ ] = another dose, or the depositor's remark. A selection: hits, their analogues and other compounds. The true share with any hit is near 2.2%.

COc1ccc2[nH]c3c(c2c1)CCNC3C (stereo not drawn)	none
COC(=O)C1=CO[C@@H](C)[C@@H]2CN3CC[C@]4(C(=O)Nc5ccccc54)[C@@H]3C[C@H]12	MEKK3 PB1 HTS 138
O=C1/C(=C/c2ccccc2)C[C@@]2(O)[C@H]3Cc4ccc(O)c5c4[C@@]2(CCN3CC2CC2)C1O5 (stereo partly drawn)	none (no result: MEKK2mut PB1 HTS, MEKK3 PB1 HTS, MEKK2wt PB1 HTS)
[N-]=[N+]=NC1C[C@H](n2ccc(=O)[nH]c2=O)O[C@@H]1CO (stereo partly drawn)	none
Cc1ccccc1N1C(=O)/C(=C/c2ccco2)C(=O)NC1=S	MEKK3 PB1 HTS 82[inhibitor]
CC(C)(C)NC(=O)NC(=O)CN1CC=C(c2ccccc2)CC1	MEKK2mut PB1 HTS 60
CC1CCCN(C(=O)CCl)C1 (stereo not drawn)	VLA-4 inh 56
CN1c2ccc([N+](=O)[O-])cc2CC2(C(=O)NC(=O)NC2=O)C1c1ccccc1 (stereo not drawn)	MEKK3 PB1 HTS 134 | MEKK2wt confirm inactive | MEKK2mut confirm inactive | MEKK3 confirm inactive
CN1CCN(c2nc3ccccn3c(=O)c2C=C2C(=O)N(C)C(=O)N(C)C2=O)CC1	MEKK3 PB1 HTS 135
CCN1CCN(c2cc(N3CCCC3)c(F)cc2[N+](=O)[O-])CC1	MEKK3 PB1 HTS 159
C[C@]12CCC3C(CC[C@H]4C[C@H](O)CC[C@]34C)C1C[C@H](O)[C@@H]2O (stereo partly drawn)	none (no result: MEKK2mut PB1 HTS, MEKK3 PB1 HTS, MEKK2wt PB1 HTS)
CN1CC[C@]2(c3cccc(O)c3)Cc3nc4ccccc4cc3C[C@H]2C1	MEKK3 PB1 HTS 62![inhibitor] (no result: VLA-4 inh)
CN1C(=O)C(=Cc2sc(=O)n(-c3ccccc3)c2N2CCCCC2)C(=O)N(C)C1=O	none (no result: VLA-4 inh)
CN(C(=O)Oc1ccc([N+](=O)[O-])cc1)c1ccccc1	MEKK3 PB1 HTS 73[inhibitor] | MEKK2wt confirm inactive | MEKK2mut confirm inactive | MEKK3 confirm inactive
COc1ccc2c3c([nH]c2c1)C(C)NCC3 (stereo not drawn)	MEKK2wt PB1 HTS 1.0
CC(C)c1ccc(N2C(=O)NC(=O)/C(=C/C=C/c3ccco3)C2=O)cc1	MEKK2wt PB1 HTS 60[inhibitor]
Clc1ccc(CCC(Cn2ccnc2)Sc2c(Cl)cccc2Cl)cc1 (stereo not drawn)	none (no result: MEKK2mut PB1 HTS, MEKK3 PB1 HTS, MEKK2wt PB1 HTS)
CC(=O)N1N=C2C3CCN(CC3)C2C1c1ccccc1 (stereo not drawn)	MEKK3 PB1 HTS 1.0[inhibitor], MEKK2wt PB1 HTS -2.0[inhibitor] | MEKK2wt confirm inactive | MEKK2mut confirm inactive | MEKK3 confirm inactive
Cc1cc2c(C(C)C)c(O)c(O)c(C=O)c2c(O)c1-c1c(C)cc2c(C(C)C)c(O)c(O)c(C=O)c2c1O	MEKK3 PB1 HTS 42![inhibitor], MEKK2wt PB1 HTS 58[inhibitor] (no result: VLA-4 inh)
CC1(C)OC(c2ccccc2)=C/C(=C/C=C2C(=O)NC(=S)NC2=O)O1	MEKK3 PB1 HTS 73[inhibitor], MEKK2wt PB1 HTS -5.0[inhibitor]
COC(=O)C1=CO[C@@H](C)[C@@H]2CN3CC[C@@]4(C(=O)Nc5ccccc54)[C@@H]3C[C@H]12	none
CN1CC[C@@H](c2ccc(F)cc2)[C@H](COc2ccc3c(c2)OCO3)C1	none (no result: VLA-4 inh)
CC1CCCN(C(=O)CN2C3CCC2CC(O)(c2ccc(F)cc2)C3)C1 (stereo not drawn)	none
Oc1ccc2c3c1OC1c4oc5ccccc5c4C[C@@]4(O)[C@@H](C2)N(CC2CC2)CC[C@]314 (stereo partly drawn)	none (no result: MEKK2mut PB1 HTS, MEKK3 PB1 HTS, MEKK2wt PB1 HTS)
FC(F)(F)c1ccc2c(c1)N(CCCN1CCN(CCCl)CC1)c1ccccc1S2	MEKK2mut PB1 HTS 24, MEKK2wt PB1 HTS 173 | MEKK2wt confirm inactive | MEKK2mut confirm inactive | MEKK3 confirm inactive
CC(=O)OC1C=CC2[C@H]3Cc4ccc(O)c5c4[C@@]2(CCN3C)C1O5 (stereo partly drawn)	none (no result: MEKK2mut PB1 HTS, MEKK3 PB1 HTS, MEKK2wt PB1 HTS)
CN1[C@@H]2CC[C@H]1CC(OC1c3ccccc3CCc3ccccc31)C2 (stereo partly drawn)	none (no result: MEKK2mut PB1 HTS, MEKK3 PB1 HTS, MEKK2wt PB1 HTS)
Cc1ccc(N2C(=O)NC(=O)/C(=C/C=C/c3ccco3)C2=O)cc1	none
O=C(Nc1nccs1)c1c(O)c2c(n(Cc3ccco3)c1=O)CCCC2	MEKK2wt PB1 HTS -4.0
